# Compound activity as filed in PubChem.
# LYPLA2 counter: counter-screen for PME1 inhibitors: inhibitors of human LYPLA2. O95372. 320,000 tested, 0.38% active. recombinant LYPLA2, FP-Rh probe fluorescence polarization. inhibition, % at 5.9 µM;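 active = inhibition above the screen-wide mean plus 3 SD, limit set per campaign, cut at about 26% in these data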;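 also: 0% = LYPLA2 with DMSO and 100% = wells lacking LYPLA2 enzyme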
# Target sequence (O95372 whole entry, looked up): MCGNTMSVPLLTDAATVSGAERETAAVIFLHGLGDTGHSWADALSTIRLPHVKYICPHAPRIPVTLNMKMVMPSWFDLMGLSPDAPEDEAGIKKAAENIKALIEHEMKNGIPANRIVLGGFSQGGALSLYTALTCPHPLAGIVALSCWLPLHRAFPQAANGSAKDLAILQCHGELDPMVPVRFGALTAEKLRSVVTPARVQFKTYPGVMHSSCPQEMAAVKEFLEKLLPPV
# Fam108B counter: blocks mouse Fam108B hydrolase in RBBP9 counter-screen; 300,000 tested, 0.33% active; inhibition, % at 9.51 µM; AID 1947; recombinant Fam108B, FP-Rh probe fluorescence polarization;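 active = inhibition above the screen mean inhibition plus 3 SD, computed separately per campaign, cut at about 18% in these data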;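 also: inhibitors lower polarization as less probe binds the enzyme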
# GSTO1 counter: counter-screen for RBBP9 inhibitors: inhibitors of human GSTO1; recombinant GSTO1, activity-based probe fluorescence polarization; 300,000 tested, 1.1% active; inhibition, % at 5.96 µM;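 active = inhibition above the campaign mean inhibition plus 3 SD, cut at about 35% in these data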;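 also: 0% = GSTO1-1 with DMSO and 100% = wells lacking GSTO1-1 enzyme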
# LYPLA1 counter: blocks human lysophospholipase 1, a PME1 counter-screen; recombinant LYPLA1, FP-Rh probe fluorescence polarization; inhibition, % at 5.9 µM; 320,000 tested, 0.16% active; AID 2174;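 active = inhibition above the mean of all tested compounds plus 3 SD, set per campaign, cut at about 14% in these data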;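 also: inhibitors block serine hydrolase probe labeling of LYPLA1 so polarization falls; 0% = enzyme with DMSO and 100% = wells lacking LYPLA1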
# Target sequence (O75608 whole entry, looked up): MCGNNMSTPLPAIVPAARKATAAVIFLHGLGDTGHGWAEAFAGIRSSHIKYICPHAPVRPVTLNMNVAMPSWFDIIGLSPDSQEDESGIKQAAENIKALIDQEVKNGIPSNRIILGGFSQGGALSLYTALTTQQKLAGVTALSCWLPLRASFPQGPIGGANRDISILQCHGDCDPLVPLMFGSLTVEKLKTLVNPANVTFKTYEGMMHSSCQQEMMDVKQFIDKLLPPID
# PREPL inh: inhibits the human prolyl oligopeptidase-like enzyme; AID 2751; Q4J6C6; inhibition, % at 5.96 µM; 320,000 tested, 0.68% active; recombinant PREPL, fluorescence polarization activity-based probe;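 also: 0% = enzyme with DMSO and 100% = wells lacking enzyme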
# PME-1 inh: blocks human protein phosphatase methylesterase 1; Q9Y570; recombinant PME-1, FP-Rh probe fluorescence polarization; inhibition, % at 5.9 µM; 320,000 tested, 0.53% active; AID 2130;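 active = inhibition above the campaign mean of all compounds plus 3 SD, cut at about 26% in these data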;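 also: competitive labeling of PME-1 active site by serine hydrolase directed probe; 0% = PME-1 with DMSO and 100% = wells lacking PME-1 enzyme; inhibitors block probe labeling so polarization falls and inhibition rises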
# PREPL inh cf: human PREPL inhibition, confirmation; inhibition, % at 5.96 µM; 2,000 tested, 67% active; shares compounds with PREPL inh; recombinant PREPL, fluorescence polarization activity probe;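 also: 0% = protein with DMSO and 100% = wells lacking protein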
# Starred values were filed as active, the others as inactive; . = not tested or not shown. Rows were chosen to be rich in hits. Some 1.9% of all compounds tested hit in one or more screens of this group. Rule as the data show it, unless noted: active = inhibition above about 43%; inactive = the rest.
SMILES,LYPLA2 counter,Fam108B counter,GSTO1 counter,LYPLA1 counter,PREPL inh,PME-1 inh,PREPL inh cf
Cc1ccc2c(c1)c(C)cc[n+]2Cc1ccccc1,1,0,4,1,50*,-2,29
O=C(C[n+]1ccc(Cc2ccccc2)cc1)Nc1ccc([N+](=O)[O-])cc1Cl,8,2,8,0,56*,-1,29
CCN(CC)CCN(C(=O)c1ccc2c(c1)CCCC2)c1nc2cc(OC)c(OC)cc2s1,1,0,4,0,49*,2,34
O=[N+]([O-])c1ccc2c(c1Nc1ccccc1Cl)=NC1(CCCCC1)N=2,-1,11,16,0,25,7,.
Cc1ccc2c(c1)c1c(n2CC(O)CN2CCCCCC2)CCCC1 (stereo not given),-4,1,6,2,45*,0,42
COCCN(Cc1nc(-c2ccc(-c3ccccc3)cc2)oc1C)C(C)C,-5,0,0,-1,36,2,.
N#Cc1c(Nc2ccccc2)sc(C(=O)c2ccccc2)c1N,8,12,8,0,46*,14,42
COc1ccc(C2=NN(C(=O)COC(=O)c3ccc(S(C)(=O)=O)c([N+](=O)[O-])c3)C(c3ccco3)C2)cc1 (stereo not given),.,.,.,.,-68,.,.
Fc1ccc(N2CCN(c3cnc4ccccc4n3)CC2)cc1,3,0,-2,0,45*,3,39
Cc1cccc(OCCCC(=O)NNC(=O)c2ccc(F)cc2)c1,2,.,.,-3,-1,-8,.
CC1=NCC(C)c2c1[nH]c1ccccc21 (stereo not given),-2,0,-3,-4,45*,-9,8
COc1ccc(CC(=O)Nc2ccc(OC)nc2)cc1,-4,0,9,-1,-3,2,.
COc1ccc(NC(=O)CSc2nc3nc(C)cc(C)c3c(=O)[nH]2)cc1,-5,3,-6,-2,45*,-8,1
COc1ccc(-n2c(CN3CCN(Cc4ccccc4)CC3)nc3ccc([N+](=O)[O-])cc3c2=O)c(OC)c1,3,1,13,2,51*,6,38
C[C@@H](C(=O)NCc1c(F)cccc1Cl)N1C(=O)N2CCc3c([nH]c4ccccc34)[C@@]2(C)C1=O,-2,-2,3,1,3,-4,.
CCOC(=O)N1CCC(NC(=O)C2CCN(C(=O)c3cc4oc(C)cc4n3Cc3c(F)cccc3Cl)CC2)CC1,0,0,2,-1,55*,9,52*
O=C(Cc1ccccc1)Nc1cccc(N2CCCC2)c1,-6,-1,15,-1,51*,-5,19
COc1cc(C=NNC(=O)Cn2nc(C)cc2C)ccc1OC(=O)C1CC1,.,.,.,.,2,.,.
COCC(=O)Nc1nnc(SCC(=O)N2C(C)CCCC2C)s1 (stereo not given),2,3,2,-1,1,1,.
Cc1cc(/C=N/NC(N)=S)c(C)n1-c1ccc(Br)cc1,8,-1,1,2,54*,2,45*
O=c1c2ccc([N+](=O)[O-])cc2ncn1CCOc1ccccc1,1,1,-5,-1,44*,1,33
O=C(NC1CCCc2c1cnn2-c1ccc(F)cc1F)c1csnn1 (stereo not given),-9,2,3,-6,9,-4,.
CCN1CCN(c2ccc(NC(=O)COc3ccc(Cl)cc3C)cc2)CC1,.,.,.,.,43*,.,53*
Cc1ccc(OCCn2cnc3cc([N+](=O)[O-])ccc3c2=O)cc1,-2,0,-20,-3,28,0,.
CCn1c(=O)c(C(=O)Nc2ccc(C)cc2C)c(O)c2ccccc21,-2,2,0,-1,47*,-2,6
SMILES,LYPLA2 counter,Fam108B counter,GSTO1 counter,LYPLA1 counter,PREPL inh,PME-1 inh,PREPL inh cf
Cc1ccc(Nc2c(-c3ccccn3)nc3cc(C)ccn23)cc1,1,-1,27,5,74*,6,58*
COc1ccc(/C=N/NC(=O)c2cc(C)n(-c3ccccc3)c2C)cc1OC,-2,4,8,-6,11,-4,.
O=C(Nc1cccc(S(=O)(=O)N2CCOCC2)c1)c1ccc(=O)[nH]c1,.,.,.,.,10,.,.
CCOc1ccc2nc(N3CCCCCC3)sc2c1,3,-1,10,-1,8,-3,.
COc1ccc(S(=O)(=O)N2CCCCCC2)cc1C(=O)NCc1cccs1,1,.,.,1,8,20,.
COc1ccc(-c2cnnc(N/N=C/c3ccc(O)c(O)c3)n2)cc1,-15,12,33,-8,73*,29*,37
COc1ccc(N2CCN(c3oc(-c4ccco4)nc3C#N)CC2)cc1,22,-1,3,10,44*,-1,35
C=CC[n+]1c(-c2ccc(Cl)cc2Cl)csc1Nc1ccc(NC(C)=O)cc1,7,1,3,0,59*,7,63*
COc1ccccc1NC(=O)Nc1nnc(CC(=O)Nc2cccc(C)c2)s1,-18,-7,-6,-5,-34,-22,.
COc1ccc(NC2c3ccccc3C(=O)N2c2cccnc2)cc1 (stereo not given),3,0,6,2,2,4,.
CC(=O)Nc1cc(NC(C)=O)c(N=Nc2ccccc2)cc1C,-2,-3,-1,1,-4,2,.
O=C(CCCCCCCC(=O)NNC(=O)Nc1ccccc1)NNC(=O)Nc1ccccc1,-23,-12,-8,-9,-9,-3,.
Cc1c(C(=O)O)cccc1-c1ccc(/C=N/Nc2ccc(Br)cc2)o1,14,7,2,7,46*,29*,22
CCc1ccc(CNc2ccc(N3CCN(C(C)=O)CC3)cc2)cc1,9,9,29,4,66*,-8,57*
CC(=O)N1CCN(c2ccc(NCc3ccc(-c4cccc(Cl)c4)o3)cc2)CC1,.,.,.,.,55*,.,68*
CCOC(=O)Cc1nnc(NC(=O)CSc2ccc(C)cc2)s1,-4,-7,4,-7,11,-2,.
